Abeta rescue: A-beta toxicity reversal in yeast; yeast expressing A-beta42, growth rescue, OD600, 48 h; response scale: 0% DMSO, 100% iron-clioquinol control; Potency, µM (titrated, usually from 46.1 µM), usual class: activators; actives 0.063% (n = 410,000); note: nearly all actives have a fitted effect of over 55% in size
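Growth rescue measured by 600 nm absorbance after 48 h yeast culture at 30 C with compound. Values normalized between DMSO and an equimolar ferric chloride plus clioquinol control.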
TDP-43 yeast inh: TDP-43 toxicity inhibition in yeast. TDP-43 expressing yeast growth rescue, BacTiter-Glo, 24 h. Potency, µM (top dose mostly 46.1 µM), most hits filed as activators. actives 1.8% (n = 410,000). AID 652104; note: nearly all actives have a fitted effect of over 50% in size
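Yeast expressing TDP-43 (pregrown in raffinose, seeded at OD600=0.02 in galactose medium) exposed to compounds 24 hr at 30 deg C. Growth read by BacTiter-Glo luminescence; rescue of toxicity appears as increased signal.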
FUS suppressor: suppressors of FUS proteinopathy in yeast | S. cerevisiae FUS-expressing, growth rescue, OD600, 24 h | Potency, µM (titrated, usually from 76.6 µM), most hits filed as activators | actives 0.24% (n = 390,000); note: nearly all actives have a fitted effect of over 55% in size
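Toxicity suppression screen in FUS-yeast. Cells induced with 2% galactose, starting OD 0.005, treated 24hr at 30C with compounds at multiple final concentrations; growth by OD600.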
aSyn rescue: inhibitors of alpha-synuclein toxicity in yeast; Yeast expressing alpha-synuclein, growth rescue, BacTiter-Glo, 24 h; Potency, µM (doses to about 46.1 µM), most hits filed as activators; actives 0.14% (n = 370,000); AID 652106; note: nearly all actives have a fitted effect of over 65% in size
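Screening used galactose-induced yeast with toxic alpha-synuclein levels, exposed to compound for 24 hr at 30 deg C. Cell growth, read with BacTiter-Glo luminescence, gave the measured signal.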
Numbers stand for hits; i = inactive; ? = inconclusive; nt = no result shown. Most compounds without a hit are left out; they make up all but 2.1% or so of the library. Calls come from the whole dose curve; as a rule, active = well fitted curve in the direction sought with a large enough effect; inconclusive = small, poorly fitted or top-dose-only effect, or another doubt; inactive = no such curve, though single readings can be large; an effect the other way counts as inactive or inconclusive.

SMILES | Abeta rescue | TDP-43 yeast inh | FUS suppressor | aSyn rescue
Cc1ccccc1NC(=O)c1ccc(F)c(S(=O)(=O)N2CCN(c3ccccn3)CC2)c1 | i | i | i | i
CC(C)CNC(=O)CC1Oc2ccccc2NC1=O (stereo not given) | nt | nt | i | nt
COC(=O)c1cn(NC(=O)c2cnccn2)c(=O)c2ccccc12 | i | ? | i | 22µM
O=C(Cc1ccc(-c2ccccc2)cc1)NO | nt | nt | nt | i
COC(=O)C1=C[C@@H]([C@@H](C)[C@H](OC)c2ccccc2Br)[C@@H]2OCCC[C@H]12 | nt | nt | i | nt
O=C(NCCCc1nc2ccccc2n1CCOc1ccccc1)C1CCCCC1 | nt | nt | nt | i
CC(C)(C)c1ccc(OCCC(=O)Nc2ccc(N3CCOCC3)cc2N2CCOCC2)cc1 | i | i | 40µM | i
O=C(OC1CCOC1=O)c1cc(-c2cccs2)nc2ccccc12 (stereo not given) | i | 25.1µM | i | i
CCOC(=O)C1CCCN(C2CC(=O)N(c3ccc(N4C(=O)CC(N5CCCC(C(=O)OCC)C5)C4=O)cc3)C2=O)C1 (stereo not given) | i | i | i | i
O=C(O)c1cc2cccc([N+](=O)[O-])c2[nH]1 | nt | nt | nt | i
C#CCOCCOCCOCCNc1nc(N2CCN(C(=O)CCCCCCCCCCNC(=O)[C@H]([C@@H](C)CC)n3cc(CCCCCN)nn3)CC2)nc(N2CCN(C(=O)CCCCCCCCCCNC(=O)[C@H](CCCCN)n3cc(CCCC(=O)O)nn3)CC2)n1 | i | i | ? | i
Cc1cc(C)c2c(c1)/C(=C/C(=O)c1ccc(Br)s1)C(=O)N2 | i | 17.8µM | ? | i
Clc1ccc(Cl)c2sc(N3CCCC3)nc12 | i | 7.1µM | i | i
Cc1ccc(-c2csc3ncnc(Cl)c23)cc1 | i | 15.8µM | i | i
S=C1SCN(Cc2cccs2)CN1Cc1cccs1 | i | 11.2µM | i | i
CCCOc1ccc(C(=O)c2nc3c(n2O)CCCC3)cc1 | i | 13µM | i | nt
CCSC1=N/C(=C\c2ccccc2)C(=O)N1c1ccc(OC)cc1 | i | i | i | i
O=C(O)CCc1nc(-c2ccc(Cl)cc2)no1 | i | 14.1µM | nt | i
NC(=S)Nc1cccc(Cl)c1 | i | i | i | i
COC(=O)c1cc(NC(=O)CC2C(=O)OCCN2Cc2ccccc2)cc(C(=O)OC)c1 (stereo not given) | i | ? | i | nt
CCNC(=O)O/N=C1\CCCCC1c1ccc([N+](=O)[O-])cc1[N+](=O)[O-] (stereo not given) | i | 14µM | i | i
Cc1ccc(-c2cc(-c3ccccc3Cl)[nH]n2)c(O)c1 | i | i | i | i
Cc1ccccc1C(=O)Nc1ccc2nc(Nc3cccc(C(F)(F)F)c3)cc(C)c2c1 | i | 18µM | i | nt
O=C(Nc1ccccc1Sc1ccccc1)c1ccc(F)cc1 | 14.1µM | i | i | i
CCc1cccc(-n2c(=O)c3cccnc3n2CC(=O)NCc2ccc(C)cc2)c1 | i | i | i | nt
SMILES | Abeta rescue | TDP-43 yeast inh | FUS suppressor | aSyn rescue
CN(C)S(=O)(=O)c1cccc(NC(=O)c2cc3ccccc3o2)c1 | i | 8.91µM | i | nt
Cc1ccc(CC(SCc2ccccc2)C(=O)O)cc1C (stereo not given) | i | 11µM | i | i
COc1ccc(N2CCN(C(=O)c3cc4c(-c5cccc(OC)c5)nn(C)c4s3)CC2)cc1 | i | 16µM | ? | i
COc1ccc(C2C(C(=O)Nc3ccc(Cl)cc3)CCC(=O)N2c2ccc(OC)cc2)cc1 (stereo not given) | nt | nt | i | nt
Cn1c2ccccc2c(=O)c2ccc(NCc3ccc4c(c3)OCO4)cc21 | i | 16µM | i | i
CSc1nn(Cc2ccccc2C)c(NC(C)=O)c1S(=O)(=O)c1ccc(C)cc1 | i | i | i | nt
O=C(CN1N=C(c2ccc(Cl)cc2)CCC1=O)NCCc1ccc(Cl)cc1 | ? | 22.4µM | ? | nt
Cc1nc([N+](=O)[O-])cn1CC(=O)c1ccc2c(c1)OCCO2 | nt | nt | nt | i
COc1cc(/C=C(/C#N)C(=O)c2c(C)[nH]c3ccccc23)ccc1OCC#N | i | i | i | i
CN(C)c1ccc(C(=O)Nc2cccc(-c3nc4cccnc4s3)c2)cc1 | i | i | i | nt
CCOCCCNC(=O)NC(C)c1c(-n2cccc2)sc2c1CCN(CC)C2 (stereo not given) | i | i | i | nt
O=S(=O)(NCCc1csc(-c2ccc(F)cc2)n1)c1ccc(F)cc1F | ? | 2.82µM | i | nt
O=[N+]([O-])c1ccc(CNc2cccc(F)c2)s1 | ? | 11.2µM | i | i
